SARS PLpro yeast: inhibitors of SARS-CoV papain-like protease in yeast; Potency, µM (top dose mostly 32.9 µM), hits mostly activators; 330,000 compounds, 0.19% hits; S. cerevisiae expressing SARS-CoV PLpro, growth rescue; AID 485353; calls by dose curve; also: nearly all actives have a fitted effect of over 55% in size
Sm TGR inh: inhibitors of Schistosoma mansoni thioredoxin glutathione reductase; AID 485364; 360,000 compounds, 3% hits; Potency, µM (doses to about 114 µM), most hits filed as inhibitors; purified TGR, DTNB reduction, TNB absorbance 405 nm; active = well fitted inhibition curve with a large enough effect; inconclusive = small, poorly fitted or top-dose-only effect; inactive = no such curve, though single readings can be large or run the other way; also: nearly all actives have a fitted effect of over 60% in size
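First, TGR (20 nM dispensed) and NADPH were mixed with compound. Second, a 15 min room-temperature incubation followed. Third, further NADPH and then DTNB were added to start the reaction. Finally, TNB absorbance was monitored kinetically.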
A number is an active result. Only some compounds are listed: those with a hit (about 3% of all), similar ones and a draw of the others.

How did O=C(O)c1ccccc1-c1ccc(/C=c2\sc3nc4cc(Br)cnc4n3c2=O)o1 do in these assays?
SARS PLpro yeast: inactive; Sm TGR inh: inconclusive

How did CCOC(=O)c1ccc(NC(=O)CC2NCCNC2=O)cc1 (centres undefined) do in these assays?
SARS PLpro yeast: inactive; Sm TGR inh: inactive

Results for CCOC(=O)N1CCN(C(=O)c2ccc(CS(=O)(=O)c3c(Cl)cccc3Cl)o2)CC1 ?
SARS PLpro yeast: inactive; Sm TGR inh: 45µM

How did COc1cc2c(cc1OC)C(COc1ccc3c(C)cc(=O)oc3c1)N(C(=O)c1cccc(C)c1)CC2 (centres undefined) do in these assays?
Sm TGR inh: inactive

How did CCOC(=O)N1CCC(NC(=O)c2ccc(CS(=O)(=O)c3c(Cl)cccc3Cl)o2)CC1 do in these assays?
SARS PLpro yeast: inactive; Sm TGR inh: inconclusive

What do the screens show for `COc1ccc2c(c1)CC/C(=C\c1ccc(C)o1)C2=O`?
SARS PLpro yeast: inactive; Sm TGR inh: 22.4µM

Results for COc1ccc(CNC(=O)CN2C(=O)COc3ccc(S(=O)(=O)N4CCCCCC4)cc32)cc1 ?
Sm TGR inh: inactive

How did S=c1[nH]nc(COc2ccccc2)n1/N=C/C=C/c1ccccc1 do in these assays?
SARS PLpro yeast: inactive; Sm TGR inh: inactive

Results for COc1ccc([N+](=O)[O-])cc1N(CC(O)CN1CCCCC1)S(=O)(=O)c1ccc(C)cc1 (centres undefined) ?
SARS PLpro yeast: inactive; Sm TGR inh: 35.5µM

Results for O=C(NCc1noc2ccccc12)Nc1ccc(F)cc1F ?
Sm TGR inh: inactive

What do the screens show for `COc1cc(Cl)c(NS(=O)(=O)c2ccc3[nH]c(=O)ccc3c2)c(OC)c1`?
Sm TGR inh: inactive

Results for Cc1ccc(CN2CCN(Cc3cnn(-c4ccc(Cl)cc4)c3)CC2CCO)o1 (centres undefined) ?
SARS PLpro yeast: inactive; Sm TGR inh: inactive

What do the screens show for `CC(=O)Nc1cc(-c2nn3c(C)nnc3s2)ccc1C`?
SARS PLpro yeast: inactive; Sm TGR inh: inactive

How did Cc1[nH]c2ccccc2c1C1(O)C(=O)N(Cc2ccccc2)c2ccc(Br)cc21 (centres undefined) do in these assays?
Sm TGR inh: inactive

What do the screens show for `O=C(CCn1c(=O)c2sccc2n(Cc2ccccc2F)c1=O)NCc1ccc2c(c1)OCO2`?
Sm TGR inh: inactive

Results for O=C(c1nc[nH]c1C(=O)N1CCc2ccccc2C1)N1CCc2ccccc2C1 ?
SARS PLpro yeast: inactive; Sm TGR inh: inactive

What do the screens show for `Cc1cc(C)c(NC(=O)CCCN2C(=O)COc3ccc(C)cc32)c(C)c1`?
Sm TGR inh: inactive

Results for CCC1CCCCN1CCCNC(=O)c1ccc2c(c1)N(Cc1cccc(Cl)c1)C(=O)c1ccccc1S2(=O)=O (centres undefined) ?
Sm TGR inh: inactive

What do the screens show for `CN(C)c1nc(F)c(F)c(S(=O)(=O)c2ccccc2)c1F`?
SARS PLpro yeast: inactive; Sm TGR inh: 40µM

Results for O=C(N/N=C/c1ccco1)c1cnccn1 ?
SARS PLpro yeast: inactive; Sm TGR inh: inactive

Results for Nc1c(Cl)ncnc1N/N=C/c1ccnc2ccccc12 ?
SARS PLpro yeast: inactive; Sm TGR inh: inactive

Results for O=C(O)C1=C[C@H](c2ccc(Br)cc2)C[C@H](OCc2ccc(CO)cc2)O1 ?
SARS PLpro yeast: inactive; Sm TGR inh: 32µM

Results for COc1cc2cnc(-c3ccccc3)c(-c3ccc([N+](=O)[O-])cc3)c2cc1OC ?
SARS PLpro yeast: inactive; Sm TGR inh: inactive

Results for COc1ccc(-c2cc(C(=O)Nc3c(C)n(C)n(-c4ccccc4)c3=O)c3ccccc3n2)cc1 ?
SARS PLpro yeast: inactive; Sm TGR inh: inactive

Results for CC(=O)OC(C(=O)NCc1ccco1)c1cccnc1 (centres undefined) ?
SARS PLpro yeast: inactive; Sm TGR inh: inconclusive

How did CCn1c(=O)c2sccc2n2c(CCC(=O)Nc3ccc(F)cc3)nnc12 do in these assays?
Sm TGR inh: inactive

Results for Cc1ccccc1Cn1c(=O)n(CCCCC(=O)NCCc2ccccc2)c(=O)c2ccccc21 ?
Sm TGR inh: inactive

What do the screens show for `S=c1[nH]nc(-c2n[nH]c3c2CCC3)n1/N=C/C=C/c1ccco1`?
SARS PLpro yeast: inactive; Sm TGR inh: 11µM

What do the screens show for `CC(C)CNC(=S)NC(=O)c1ccc(F)cc1`?
SARS PLpro yeast: inconclusive; Sm TGR inh: 32µM

What do the screens show for `CCOC(=O)[C@H]1[C@H]2COc3ccc(Cl)cc3[C@@H]2N2C(=O)CN(Cc3ccc(Cl)cc3)C(=O)[C@@]12C`?
SARS PLpro yeast: inactive; Sm TGR inh: inactive

How did COc1ccc(C(=O)OCC#CCSc2nnc(-c3cccc4ccccc34)o2)cc1 do in these assays?
SARS PLpro yeast: inactive; Sm TGR inh: inactive

How did CCOc1ccc(C(=O)CSc2nnc3cc(C)c4ccccc4n23)cc1 do in these assays?
Sm TGR inh: inactive

Results for OCCC1CN(Cc2c(O)ccc3ccccc23)CCN1CCc1ccccc1 (centres undefined) ?
SARS PLpro yeast: inactive; Sm TGR inh: 0.63µM

How did COc1cccc2oc(-c3ccco3)cc(=O)c12 do in these assays?
SARS PLpro yeast: inactive; Sm TGR inh: 7.9µM

What do the screens show for `C#CCNC(=O)C1=C[C@H](C2CCCCC2)[C@@H](CCCO)[C@H](OCC)O1`?
SARS PLpro yeast: inactive; Sm TGR inh: 17.8µM

How did CC(C)CCSc1cc(NCCO)c([N+](=O)[O-])c2nonc12 do in these assays?
SARS PLpro yeast: inactive; Sm TGR inh: 2.51µM

Results for S=C(NCc1ccncc1)Nc1ccc(Br)cc1 ?
SARS PLpro yeast: inactive; Sm TGR inh: 28µM

Results for COc1ccc(Nc2nc(C)cc(=O)[nH]2)c(OC)c1 ?
SARS PLpro yeast: inactive; Sm TGR inh: inactive

How did Cc1c(Cl)cccc1NC(=O)C(C)n1c(=O)cc(C)c2c(C)nn(-c3ccccc3)c21 (centres undefined) do in these assays?
Sm TGR inh: inactive

Results for COc1ccc(C(NC(=O)/C=C/c2ccco2)c2ccc(OC)c(OC)c2)cc1 (centres undefined) ?
SARS PLpro yeast: inactive; Sm TGR inh: 25µM

What do the screens show for `O=C(Cn1nnc(-c2ccccc2F)n1)OCC(=O)c1ccccc1`?
SARS PLpro yeast: inactive; Sm TGR inh: 0.79µM

How did Cc1cccc(N(C(=O)C(F)(F)F)C(C(=O)NC2CCCCC2)c2cccs2)c1 (centres undefined) do in these assays?
SARS PLpro yeast: inactive; Sm TGR inh: inactive

How did O=C(COc1ccccc1)Nc1ccc(OCc2cc(=O)n3ccsc3n2)cc1 do in these assays?
Sm TGR inh: inactive

What do the screens show for `COc1ccc(CN2CCN(CCCc3ccccc3)C(CCO)C2)c(OC)c1` (centres undefined)?
SARS PLpro yeast: inactive; Sm TGR inh: inactive

How did Cc1[nH]c2ccc(C(=O)NCCc3ccccc3Cl)cc2c1C do in these assays?
Sm TGR inh: inactive

What do the screens show for `COc1cccc(C(=O)N2c3ncnn3C3(CCCCC3)[C@@H]3CCCC[C@@H]32)c1`?
Sm TGR inh: inactive

What do the screens show for `CCS(=O)(=O)c1cc([N+](=O)[O-])c(Sc2ccccc2NC(C)=O)s1`?
SARS PLpro yeast: inactive; Sm TGR inh: 2.8µM

What do the screens show for `Cn1cc(CN2CCN(CC(C)(C)C)C(CCO)C2)c2ccccc21` (centres undefined)?
SARS PLpro yeast: inactive; Sm TGR inh: inactive

What do the screens show for `Cc1cc(CNC(=S)Nc2ccc(S(=O)(=O)Nc3ncccn3)cc2)nn1C`?
SARS PLpro yeast: inactive; Sm TGR inh: inactive

What do the screens show for `COc1ccc(S(=O)Cc2ccc(C(=O)N3CCN(C(=O)c4ccco4)CC3)o2)cc1` (centres undefined)?
SARS PLpro yeast: inactive; Sm TGR inh: inactive

Screening data as filed in PubChem.
